FLuc counter: counter-screen for miR-21 project: firefly luciferase inhibitors or activators; 360,000 tested, 6.9% active; Potency, µM (top dose mostly 57.5 µM), without a hit: at the top dose activity change, negative = inhibition, actives largely listed as inhibitors; AID 588342; purified FLuc, Km substrates, luminescence inhibition;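 also: plate controls were vehicle for no effect and reference inhibitor for full effect; nearly all actives have a fitted effect of over 55% in size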
Target sequence (P08659 whole entry, looked up): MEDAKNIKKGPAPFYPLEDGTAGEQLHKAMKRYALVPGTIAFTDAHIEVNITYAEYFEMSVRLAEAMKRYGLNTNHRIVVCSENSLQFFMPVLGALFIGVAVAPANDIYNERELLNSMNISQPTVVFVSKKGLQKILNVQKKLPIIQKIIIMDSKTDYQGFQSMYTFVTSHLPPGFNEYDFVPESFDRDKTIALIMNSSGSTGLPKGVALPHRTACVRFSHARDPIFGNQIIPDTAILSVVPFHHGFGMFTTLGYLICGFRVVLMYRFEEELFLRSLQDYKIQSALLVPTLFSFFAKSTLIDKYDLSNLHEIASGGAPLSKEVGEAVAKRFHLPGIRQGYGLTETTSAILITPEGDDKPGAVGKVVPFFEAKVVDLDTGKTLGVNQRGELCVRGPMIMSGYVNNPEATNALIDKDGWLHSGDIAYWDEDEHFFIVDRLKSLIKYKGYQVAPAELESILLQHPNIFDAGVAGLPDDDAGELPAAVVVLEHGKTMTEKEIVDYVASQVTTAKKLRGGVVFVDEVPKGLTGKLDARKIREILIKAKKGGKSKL
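Biochemical qHTS of compounds, final roughly 60 µM downward over six points, against 10 nM purified firefly luciferase using Km concentrations of substrates (10 uM D-luciferin, 10 uM ATP) in Tris acetate pH 7.5 buffer; luminescence output.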
NPC1 prom act: activators of NPC1 promoter. Huh7 NPC1 promoter luciferase reporter, 24 h. AID 485313. 320,000 tested, 2.4% active. Potency, µM (top dose mostly 9.22 µM), for the others: at the highest dose activation, hits mostly activators; also: % of control where 0% means no effect; nearly all actives have a fitted effect of over 60% in size
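In 1536-well qHTS, Huh7 cells harboring an NPC1 promoter–luciferase construct received compound for 24 h; activation was quantified by luminescence following luciferase reagent addition.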
ELG1 genotox: induces genotoxicity in HEK293T cells with luciferase-tagged ELG1; HEK293T ELG1-luciferase reporter, luminescence, 16 h; 330,000 tested, 1.3% active; AID 504466; Potency, µM (titrated, usually from 46 µM), inactives show top-dose activity change, positive = activation, most hits filed as activators; also: % of control where 0% means no effect; nearly all actives have a fitted effect of over 60% in size
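DMSO vehicle served as control against compound-treated ELG1-luciferase HEK293T cells; exposure lasted 16 hr at 37 °C and 5% CO2, followed by ONE-Glo luminescence detection after 30 min.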
Luc counter: blocks Kinase-Glo luciferase, a counter-screen artifact; Kinase-Glo luciferase, ATP luminescence, 8 min; Potency, µM (highest dose often 38.3 µM), for the others: at the highest dose activity change, negative = inhibition, actives largely listed as inhibitors; 200,000 tested, 0.28% active; AID 1379; also: % is scaled to controls: 0 for no effect and ±100 for the full control effect; nearly all actives have a fitted effect of over 60% in size
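Kinase-Glo luciferase light output from ATP and luciferin was measured with 10 uM ATP, within the enzyme's linear range. Buffer: 50 mM imidazole pH 7.2, 50 mM KCl, 7 mM MgCl2, 0.01% Tween 20, 0.05% BSA; luminescence read after 8 min at ambient temperature.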
Rab9 promoter act: activates the Rab9 promoter; Potency, µM (doses to about 9.22 µM), for inactives: at the top dose activation, negative = inhibition, actives largely listed as activators; AID 485297; Huh7 Rab9 promoter-luciferase reporter, luminescence, 24 h; 320,000 tested, 2.8% active; also: % of control where 0% means no effect; nearly all actives have a fitted effect of over 60% in size
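Rab9 promoter-driven luciferase in stably transfected Huh7 cells; 1500 cells/well rested 2 h, exposed to compound in DMSO for 24 h at 37 °C, 5% CO2. Luminescence read 10 min after adding luciferase reagent at ambient temperature.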
SMN2 splice enh: SMN2 splice variant enhancement. Potency, µM (series often up to 46.1 µM), inactives show at the top dose activity change, positive = activation, usual class: activators. AID 1458. 210,000 tested, 2.8% active. HEK293 SMN2-luciferase splicing reporter, luminescence, 30-36 h; also: % of control where 0% means no effect; nearly all actives have a fitted effect of over 55% in size
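qHTS luciferase splicing reporter: luminescence rises when SMN2 exon 7 is included in transfected HEK293 cells. Compound exposure lasted 30-36 h at 37C, with 4.5 mM final sodium butyrate as control, followed by a ONE-Glo read.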
* marks the source's active call; other numbers are inactive results; u = inconclusive; x = not tested or not shown; [ ] = dose if it differs, or a comment. This is a sample that favours compounds with a hit; in the whole collection about 7.5% have one here. Calls follow the shape of the dose curve; as a rule, active = well fitted curve in the direction sought with a large enough effect; inconclusive = small, poorly fitted or top-dose-only effect, or another doubt; inactive = no such curve, though single readings can be large; an effect the other way counts as inactive or inconclusive. Potency is read from the fitted curve at half-maximal effect.

SMILES	FLuc counter	NPC1 prom act	ELG1 genotox	Luc counter	Rab9 promoter act	SMN2 splice enh
Cc1ccc([N+](=O)[O-])cc1N=Nc1c(C)[nH]n(C(N)=S)c1=O	-1%	-1%	-2%	x	-6%	x
Cc1nc2ccccc2c(=O)n1/N=C/c1ccccc1Cl	11µM*	u	u	x	u	x
COc1cc(NC(=O)Cn2ccc3ccccc3c2=O)cc(OC)c1OC	3%	x	x	x	x	4%
Cc1ccc(C)c(S(=O)(=O)c2nnn3c2nc(NC2CCCC2)c2sccc23)c1	1%	x	x	x	x	x
COc1ccc(N(CC(=O)NCCc2ccccc2)S(=O)(=O)c2c(C)nn(C)c2C)cc1	-6%	x	x	x	x	-10%
CCCC1=C(C(=O)OCC)C(c2sccc2C)n2ncnc2N1 (centres undefined)	0%	-1%	-2%	x	2%	x
COc1ccccc1/C=C/c1nc2ccccc2n1C(C)C	3.4µM*	x	x	x	x	u
Cc1cc2oc(=O)c(CC(=O)NCCCO)c(C)c2c2occ(C(C)(C)C)c12	11µM*	16%	-1%	x	0%	x
O=C(Nc1nc(-c2cccs2)c(C(=O)C(F)(F)F)s1)c1ccccc1	17µM*	0%	-1%	-2%	-11%	-92%
CC(C)CCNC(=O)c1cnc2sc(N3CCCCC3)nn2c1=O	-2%	x	x	x	x	x
CN(C)c1ccc(/C=N/NC(=O)COc2ccccc2)cc1	19µM*	9%	7%	-1%	20%	15%
COC(=O)Cn1c(=NC(=O)c2ccc(Cl)s2)sc2cc(C)ccc21	0.13µM*	u	u	-10%	u	4µM*
COC(=O)c1cccc(NC(=O)Nc2ccc(Cl)cc2)c1	2.7µM*	2.2µM*	-1%	x	3.2µM*	x
COc1ccc(CCNC(=O)c2ccc(Cl)cc2)cc1	-17%	0%	1%	-1%	-2%	-20%
CC(=O)c1cccc(NC(=O)CSc2ccc(-c3ccco3)nn2)c1	24µM*	12%	-13%	x	15%	x
COc1ccc(Nc2nc(N)nc(CSC(=S)N3CCOCC3)n2)cc1	u	u	u	-1%	u	u
COc1ccc(OCCc2nnc(N)s2)cc1	2%	4%	1%	0%	-1%	2%
CCc1ccc(NC(=O)CSc2nnnn2C)cc1	24µM*	u	13%[9.26 µM]	x	u	x
O=C(c1ccco1)N(CCCN1CCOCC1)c1nc(-c2ccc(F)cc2)cs1	-14%	-3%	-7%	-6%	1%	-26%
CN(C)S(=O)(=O)c1ccc(C(=O)NCCC(=O)N2CCCC2)cc1	-1%	u	6%	x	9%	x
Oc1ccc(Br)cc1/C=N/n1c(COc2ccccc2)n[nH]c1=S	3%	-3%	0%	x	-3%	x
CCOc1ccc2nc(NS(=O)(=O)c3cccs3)sc2c1	u	-2%	1%	x	8%	x
COc1cc(NC(=O)c2c(C)nn(-c3ccc(F)cc3)c2-n2cccc2)cc(OC)c1	0%	x	x	x	x	x
CC(=O)n1cc(/C=N/NC(=O)c2cccc(O)c2)c2ccccc21	9.5µM*	-3%	13%	x	3%	x
O=C1CCCC(O)=C1C=Nc1ccc(O)cc1	-13%	6%	2%	1%	2%	-19%
SMILES	FLuc counter	NPC1 prom act	ELG1 genotox	Luc counter	Rab9 promoter act	SMN2 splice enh
CCCCNC(=O)CNC(=O)c1nn(-c2ccc(OC)c(Cl)c2)c(=O)c2ccccc12	0%	0%	4%	x	-2%	x
Nc1nc(CSC(=S)N2CCOCC2)nc(Nc2ccc(F)cc2)n1	u	26%	u	3%	u	14µM*
Cc1ccc(-n2c(=O)c3c(c4cc(C)ccc4n3C)n(CC(=O)NCc3ccccc3)c2=O)cc1	-5%	x	x	x	x	x
Cc1ccc(C(=O)Nc2nc(=O)n(C)s2)cc1	2.1µM*	3.2µM*	u	-4%	2.8µM*	u
O=C1OC(c2ccccc2)=C/C1=C/c1cccs1	0.67µM*	3%	2%	-7%	3%	7%
COc1cccc(CN2CCSCC2)c1	5%	-4%	0%	0%	-2%	0%
Cc1cccc(Nc2ncnc3c2cnn3C)c1	-4%	1%	u	2%	-1%	2%
Fc1ccccc1Nc1nc2c(s1)CCc1ccccc1-2	1.9µM*	u	8.2µM*	-20%	3.2µM*	u
Cc1cccc(C(=O)Nc2ccc(O)cc2C(=O)O)c1	21µM*	1%	-1%	-19%	11%	3%
CCOc1cc(/C=N\NC(=O)Cc2ccccc2)ccc1OCC(=O)Nc1ccc(C)c(C)c1	2%	-6%	12%	-3%	-10%	6%
COCC(=O)Nc1ccc(C(C)C)cc1	24µM*	27%	u	-7%	26%	u
CCc1cccc(CC)c1NC(=O)CSc1nnc(C2CC2)n1C	-3%	-3%	-3%	x	-8%	x
N/C(=N\OC(=O)CC1CCCCC1)c1cccc(Br)c1	2.7µM*	14%	16%	x	16%	x
O=C(Nc1ccc2ccccc2c1)c1ccc(Br)o1	5.4µM*	3.5µM*	u	x	3.5µM*	x
CCOC(=O)CC(NC(=O)CCc1c(C)nc2cc(-c3ccccc3)nn2c1C)c1ccc(C)cc1 (centres undefined)	-20%	x	x	x	x	-20%
COc1ccc(-c2csc(NC(=O)CSc3nc(C)nc4sc(C(=O)O)c(C)c34)n2)cc1	27µM*	-2%	1%	x	-3%	x
Cc1ccc(-c2nn(-c3cccc([N+](=O)[O-])c3)c3c2cnc2ccc(F)cc23)cc1	0%	x	x	x	x	x
O=C(O)c1cccc(N/N=C/C2=C(Cl)c3cc(Cl)ccc3SC2)c1	1.3µM*	0.32µM*	0.58µM*	2%	0.79µM*	0.5µM*
COc1ccc(NC(=O)C2(c3cccs3)CCOCC2)cc1Cl	1%	x	x	x	x	x
CC(=O)c1sc(NC(=O)c2cc(S(=O)(=O)N3CCOCC3)ccc2F)nc1C	x	0%	0%	x	-8%	x
Cc1[nH]n(-c2ccc(Cl)cc2)c(=O)c1/C=N/c1nnc(-c2ccccc2)s1	19µM*	-2%	6%	u	0%	19%
CCc1ccc2nc(N(CCN(C)C)C(=O)c3ccc4ncsc4c3)sc2c1	13µM*	2.8µM*	3.7µM*	x	1.8µM*	x
Oc1ccc(/C=N/Nc2cccc3cccnc23)c(O)c1	4.8µM*	9%	6.5µM*	-12%	3.2µM*	13µM*
Cc1[nH]n(C(N)=S)c(=O)c1N=Nc1cc(C(F)(F)F)ccc1Cl	-16%	0%	-13%	x	-10%[1.84 µM]	x
COc1ccc(N/C=C/C(=O)c2ccc(OC)c(OC)c2)cc1	2.4µM*	8%	13%	x	-2%	x

Screening data deposited in PubChem by National Center for Advancing Translational Sciences (NCATS).
